Assay results as given in PubChem BioAssay (NCI).
Compounds without any hit were thinned out: in the full panel of roughly 83,000, 20% have a hit.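 48-hour exposure, single concentration, 96-well plates; percent growth endpoint where 0 means no net growth. Active: below 10.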 The source made the active and inactive calls.

What was measured:
Test in all cases: NCI-60 one-dose screen, 48 h (100 = growth as untreated, 0 = no growth, -100 = all killed)
Details in all cases: 10 µM unless noted
[1] = test system: SK-MEL-2 melanoma
[2] = test system: EKVX NSCLC
[3] = test system: SN12C renal
[4] = test system: UO-31 renal
[5] = test system: TK-10 renal
[6] = test system: ACHN renal
[7] = test system: CAKI-1 renal
[8] = test system: CCRF-CEM leukemia
[9] = test system: MOLT-4 leukemia
[10] = test system: SR leukemia
[11] = test system: RPMI-8226 leukemia
[12] = test system: OVCAR-8 ovarian
[13] = test system: OVCAR-5 ovarian
[14] = test system: OVCAR-4 ovarian
[15] = test system: IGROV1 ovarian
[16] = test system: OVCAR-3 ovarian
[17] = test system: HS 578T breast
[18] = test system: NCI/ADR-RES ovarian
[19] = test system: SK-OV-3 ovarian
[20] = test system: A498 renal

Measured: growth

CCCN1CCN(c2ccc3nc(-c4ccc5nc(-c6cc(OC)c(OC)c(OC)c6)[nH]c5c4)[nH]c3c2)CC1
inactive: [1] 70.9% | [2] 109% | [3] 85.4% | [4] 86.5% | [5] 125% | [6] 96.4% | [7] 105% | [8] 41.2% | [9] 62.6% | [10] 34.6% | [11] 95.3% | [12] 75.5% | [13] 116% | [14] 89.9% | [15] 101% | [16] 76.9% | [17] 54.1% | [18] 100%

NC(N)=N/N=C(/c1ccccc1)c1ccccc1F
active: [8] -2.22% | [10] 3.14% | [11] -36.8% | [16] -0.0856%
inactive: [1] 70.5% | [2] 60% | [3] 37.1% | [4] 44% | [5] 64.9% | [6] 41% | [7] 35.7% | [9] 22.4% | [12] 45.5% | [13] 76.4% | [14] 36.7% | [19] 19.5% | [15] 20.7% | [17] 38.5% | [18] 59.6%

COc1ccc(-c2nc3ccccn3c2/C=C/C(=O)c2cc(OC)c(OC)c(OC)c2)cc1
inactive: [1] 52.6% | [2] 90.4% | [3] 54.8% | [4] 42.9% | [5] 73.6% | [6] 43.1% | [7] 59.1% | [8] 41.7% | [9] 61.6% | [10] 18.8% | [11] 29.8% | [12] 30.6% | [14] 56.5% | [19] 62.8% | [15] 61.6% | [16] 51.2%

O=c1cc(-c2ccc(OCc3ccccc3)cc2)oc2c(I)c(OCc3ccccc3)cc(OCc3ccccc3)c12
inactive: [1] 113% | [2] 109% | [3] 101% | [4] 80% | [5] 96.5% | [6] 98.5% | [7] 84.2% | [8] 97.8% | [9] 113% | [10] 94.3% | [11] 108% | [12] 99.6% | [13] 103% | [14] 100% | [15] 100% | [16] 104% | [17] 88.3% | [18] 101%

COc1cc(C(=O)Nc2cc(O)c(CC=C(C)C)c(O)c2)cc2c1O[C@]1(C)CC[C@@H](O)C(C)(C)[C@H]1C2
inactive: [1] 12.9% | [2] 36.6% | [3] 64.6% | [5] 33.2% | [6] 26.4% | [10] 14.2% | [12] 31.3% | [13] 53% | [14] 58.6% | [19] 16.5% | [15] 61.1% | [16] 27.7% | [17] 10.3% | [18] 81.3%
active: [4] -1.4% | [7] 9.89% | [8] 2.18% | [9] -15.7% | [11] -24.3%

Cc1nc(Nc2ccccn2)sc1C(=O)/C=C/c1ccc(Br)cc1
inactive: [1] 97.7% | [2] 60.4% | [3] 78.8% | [4] 49.7% | [5] 127% | [6] 75.2% | [7] 53.4% | [8] 31.1% | [9] 80% | [10] 16.9% | [11] 42.5% | [12] 78.2% | [13] 95.2% | [14] 81.9% | [15] 77.7% | [16] 48.4% | [17] 77.9% | [18] 57.7%

CC(C)OC(=O)OCOP(=O)(OCOC(=O)OC(C)C)C1CCCN(O)C1=O (centres undefined)
active: [3] 5.75% | [4] 9.98% | [5] 2.39% | [20] 1.16% | [12] 2.91% | [15] 9.36% | [17] 7.77%
inactive: [1] 28.5% | [2] 47.8% | [6] 26.9% | [7] 25.1% | [8] 10% | [11] 11.8% | [13] 73.4% | [14] 36% | [16] 33.5% | [18] 39.2%

CCCCOc1nc2ccc(Cl)cc2cc1/C=C/C(=O)/C=C1/CC(c2cc3cc(Cl)ccc3nc2OCCCC)Nc2ccccc2N1 (centres undefined)
inactive: [1] 102% | [2] 78.6% | [3] 91.8% | [4] 77.4% | [5] 113% | [6] 92.7% | [7] 81.9% | [8] 101% | [9] 100% | [10] 91.2% | [12] 101% | [13] 93.8% | [14] 101% | [19] 86.1% | [15] 67.2% | [16] 102% | [17] 91.1% | [18] 98.3%

CCCCN1CCN(c2ccc3nc(-c4ccc5nc(-c6ccc(OCC)c(OCC)c6)[nH]c5c4)[nH]c3c2)CC1
active: [8] -0.368% | [9] -0.133% | [11] -25.4% | [12] -11.9% | [14] -77.4% | [16] -87.3%
inactive: [1] 13.1% | [2] 24.6% | [3] 18.8% | [4] 74.4% | [5] 57% | [6] 12.7% | [7] 27.7% | [10] 14.3% | [13] 37.7% | [15] 15.1% | [17] 35.2% | [18] 73%

Cc1c(Cl)cccc1NS(=O)(=O)c1ccccc1
inactive: [1] 132% | [2] 114% | [3] 103% | [4] 90.4% | [5] 104% | [6] 98.4% | [7] 116% | [8] 124% | [9] 102% | [10] 113% | [11] 123% | [12] 112% | [13] 92% | [14] 73.3% | [19] 105% | [15] 114% | [16] 100% | [17] 102% | [18] 104%

CC(=O)NCC(=O)Nc1ccc(-c2nnc3ccccn23)nc1.CC(=O)NCC(=O)Nc1ccc(-c2nnc3ccccn23)nc1.[Pt+2]
inactive: [1] 91.4% | [2] 110% | [3] 106% | [4] 106% | [5] 103% | [6] 103% | [7] 115% | [8] 93.3% | [9] 96.9% | [10] 104% | [11] 108% | [12] 94.3% | [13] 114% | [14] 119% | [19] 112% | [15] 106% | [16] 107% | [17] 104% | [18] 106%

CC(C)CCC[C@@H](C)[C@H]1CCC2C3=CCn4c(=O)ccc(=O)n4C3CC[C@@]21C (some centres undefined)
active: [1] -57.4% | [2] -82.2% | [3] -97.7% | [4] -88.5% | [5] -83.1% | [6] -95.1% | [7] -91.6% | [8] -2.44% | [9] -23.6% | [10] -34.6% | [11] -41.5% | [12] -39.7% | [13] -84.3% | [14] -32.4% | [19] -100% | [15] -82.4% | [16] -96.5% | [17] -12.2% | [18] -28.7%

CN1CCN(c2ccc3nc(/N=C/c4ccc5sc(-c6ccc([N+](=O)[O-])cc6)nc5c4)sc3c2)CC1
inactive: [1] 111% | [2] 97.7% | [3] 104% | [4] 92.2% | [5] 101% | [6] 108% | [7] 108% | [8] 101% | [9] 108% | [10] 91.9% | [11] 101% | [12] 99.6% | [13] 107% | [14] 105% | [15] 114% | [16] 112% | [17] 114% | [18] 104%

CC(=O)c1cc2c(o1)C(=O)c1ccccc1C2=O
active: [1] -69.4% | [2] -81% | [3] -81.2% | [4] -98.1% | [5] -96.4% | [6] -98.3% | [7] -98.4% | [8] -74.8% | [9] -43% | [10] 1.01% | [11] -44% | [12] -43.8% | [13] -86.1% | [14] -96.9% | [15] -66.9% | [16] -85.5% | [17] -23.7% | [18] -13.2%

Cc1ccc(S(=O)(=O)N(CC[C@@H]2C[C@H]2c2cc3ccccc3o2)C(=O)NC2CCCCC2)cc1
inactive: [1] 101% | [2] 101% | [3] 100% | [4] 75.9% | [5] 106% | [6] 96.9% | [7] 80.1% | [8] 118% | [9] 94.7% | [10] 100% | [11] 107% | [12] 98.8% | [13] 95.7% | [14] 93% | [15] 95.8% | [16] 104% | [17] 89.8% | [18] 86.9%

CC[C@]1(O)C[C@H]2CN(CCc3c([nH]c4ccccc34)[C@@](C(=O)OC)(c3cc4c(cc3OC)N(C=O)[C@H]3[C@@](O)(C(=O)OC)[C@H](OC(C)=O)[C@]5(CC)C=CCN6CC[C@]43[C@@H]65)C2)C1
active: [8] 5.75% | [9] 5.04% | [10] 9.82% | [11] -5.85% | [13] -47.6% | [19] -7.88% | [15] 4.04% | [16] -41.4% | [18] -62.6%
inactive: [1] 58% | [2] 27.1% | [3] 39.9% | [4] 28.6% | [5] 60.8% | [6] 36.3% | [7] 26.5% | [14] 49.2%
